# In PubChem BioAssay (NCI):
# Where “and” joins values, the source holds several entries; their conditions need not be identical. Equal values may be shown once. About 83,000 compounds went through this panel and 20% of them were active in at least one assay; those are over-represented in the sample as a whole.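 48-hour exposure, single concentration, 96-well plates; percent growth endpoint where 0 means no net growth. Active: below 10.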 A structure can be active in one record and inactive in another. Calls of active or inactive are those of the source.
# Tested on: MDA-MB-468 breast
# Experiment: NCI-60 one-dose screen, 48 h (100 = growth as untreated, 0 = no growth, -100 = all killed)
# Details: 10 µM unless noted
row,Compound,growth
1,CS(=O)(=O)O[C@@H]1C(=O)N(c2cc3c4ccccc4ccc3c3ccccc23)[C@H]1c1ccc(F)cn1,30.4% (inactive)
2,C=CC(O)CCC (stereo unspecified),109% (inactive)
3,CCSC(SCC)c1ccc(Cl)cc1,118% (inactive)
4,Cc1nc(Nc2cccc(NC(=O)Nc3ccc(Cl)cc3)c2)c2ccccc2n1,75% (inactive)
5,C#Cc1nc(C2=C(C)C(O)CC2)cs1 (stereo unspecified),-91.7% (active)
6,COc1cc(-c2nc(/C=C3/C(=O)Nc4ccccc43)c3ccccn23)cc(OC)c1OC,87.9% (inactive)
7,Cc1ccc[n+](CC(=O)c2cccc3ccccc23)c1,80.2% (inactive)
8,CCCC(CC)(C(=O)Nc1ccc2nc(C)cc(N)c2c1)C(=O)Nc1ccc2nc(C)cc(N)c2c1,87% (inactive)
9,CC(C)(C)c1cc(Cl)c(O)c(CNCCO)c1,96.1% (inactive)
10,CN1CCN(c2ccc(NC(=O)Nc3ccc4c(ccn4-c4cccc(C(N)=O)n4)c3)cc2C(F)(F)F)CC1,42.8% (inactive)
11,COc1ccc(-c2nc(SCCC(C)C)nc(N/N=C(/C)c3ccc(C)cc3)c2C#N)cc1,105% (inactive)
12,COc1cc2c(Nc3ccc(-c4ccc(N)cc4)cc3)ncnc2c(OC)c1OC,71.9% (inactive)
13,O=C(CO)C(O)C(O)C(O)C(O)CO (stereo unspecified),-18.1% (active) and 102% (inactive)
14,CC1CCCN(CCCCCOc2ccc3oc4ccccc4c(=O)c3c2)C1 (stereo unspecified),52.2% (inactive)
15,CCN(CC)CCOc1ccccc1C,118% (inactive)
16,COCCn1cc(-c2csc(-c3c[nH]c4ccc(F)cc34)n2)c2cccnc21,-6.83% (active)
17,CNC(=O)c1cc(N2CCc3cc(NC(=O)Nc4ccc(Cl)c(Cl)c4)ccc32)ccn1,84.5% (inactive)
18,C=C(C)[C@@H]1CC[C@]2(C(=O)NC(COC(=O)C(Cl)Cl)(COC(=O)C(Cl)Cl)COC(=O)C(Cl)Cl)CC[C@]3(C)[C@H](CC[C@@H]4[C@@]5(C)CC[C@H](OC(C)=O)C(C)(C)[C@@H]5CC[C@]43C)[C@@H]12,61.7% (inactive)
19,COC(=O)c1cc2c3c(cc(O)c2[nH]1)N(C(=O)C1Cc2cc(OC)c(OC)c(OC)c2N1)CC3CCl (stereo unspecified),-41.8% (active)
20,CC/C(=C(/c1ccc(Cl)cc1)c1ccc(OCCN(C)C)cc1)c1ccc(Cl)cc1,50.7% (inactive)
21,COC(=O)C1(C(=O)OC)C2C(=O)C3C(C21)C3(C(=O)OC(C)(C)C)C(=O)OC(C)(C)C (stereo unspecified),99.4% (inactive)
22,COc1cc(Cl)cc(-c2nn(-c3cccc(NC(=O)Nc4ccc(Cl)c(Cl)c4)c3)cc2-c2ccncc2)c1,0.718% (active)
23,CC(=O)Nc1ccc(C)c(Nc2cc(-c3ccc(-n4cccn4)cc3)[nH]n2)c1,20% (inactive)
24,Cc1[nH]c(C2CC(c3ccc(C(F)(F)F)c(F)c3)=NN2C)c(C)c1C(=O)NCC(F)(F)F (stereo unspecified),81.6% (inactive)
25,O=C(Nc1cc(C(F)(F)F)cc(C(F)(F)F)c1)Nc1ccc2oc(=O)ccc2c1,-5.53% (active)
26,Sc1ccc(Nc2c3ccccc3nc3ccccc23)cc1,44.1% (inactive)
